The values that follow come from PubChem BioAssay (EPA / NIEHS).

The source made the active and inactive calls. The calls were made as follows: active = hit-call score of the fitted dose curve at least 0.9, where 1 is the maximum; inactive = score below 0.9.

What all share (details): mRNA level, 48 h; actives raise or lower the signal
Read-out in one assay: BCL2L11 (gene 10018)
Nature of the assay: LTEA_HepaRG_BCL2L11: Life Technologies and Expression Analysis (LTEA) Assay for Bcl-2 (BCL2L11) gene using HepaRG (AID 2283473). The essentials: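 HepaRG, 48 h exposure, 8-pt half-log series from 100 uM in 0.5% DMSO, duplicates; qRT-PCR (Fluidigm TaqMan) for BCL2L11, housekeeping-normalized; bidirectional curve fit relative to DMSO baseline.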

Read-out in assay [1]: Apolipoprotein A-V (APOA5) gene, APOA5 (gene 116519)
Nature of the assay: LTEA_HepaRG_APOA5: Life Technologies and Expression Analysis (LTEA) Assay for Apolipoprotein A-V (APOA5) gene using HepaRG (AID 2283474). A digest of the protocol: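 HepaRG, 48 h chemical exposure in serum-free induction medium, 8-pt half-log series (top 100 uM), 0.5% DMSO vehicle, duplicates. Readout: APOA5 mRNA by qRT-PCR, housekeeping-normalized; bidirectional fit vs DMSO baseline.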

Read-out in assay [2]: Apoptosis regulator Bcl-2 (Homo sapiens) (UniProt P10415)
The experiment in a line: LTEA_HepaRG_BCL2: Life Technologies and Expression Analysis (LTEA) Assay for Bcl-2 gene using HepaRG (AID 2283475). The essentials:
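qRT-PCR of BCL2 transcript, normalized to three housekeeping genes (ACTB, GAPDH, POLR2A), after 48 h chemical exposure of HepaRG cells; concentrations top 100 uM with half-log dilutions, 0.5% DMSO vehicle, duplicates; changes up or down fitted relative to vehicle.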

Read-out in assay [3]: Bcl-2 (BID) gene, BID (gene 637)
Nature of the assay: LTEA_HepaRG_BID: Life Technologies and Expression Analysis (LTEA) Assay for Bcl-2 (BID) gene using HepaRG (AID 2283476). A digest of the protocol: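 Duplicate 48 h treatments of HepaRG cells in serum-free induction medium spanned 100 uM downward in half-log steps, 0.5% DMSO. Transcript change quantified by qRT-PCR against three housekeeping genes, fitted up or down versus DMSO.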

Read-out in the next assay: Caspase-3 (Homo sapiens) (UniProt P42574)
The experiment in a line: LTEA_HepaRG_CASP3: Life Technologies and Expression Analysis (LTEA) Assay for cysteine-aspartic acid protease (CASP3) using HepaRG (AID 2283477). The essentials: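 HepaRG, 48 h exposure, 8 conc. (top 100 uM, half-log steps, duplicate), 0.5% DMSO vehicle; qRT-PCR of CASP3 transcript, housekeeping-normalised (ACTB/GAPDH/POLR2A); bidirectional curve fit vs DMSO baseline.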

Read-out in assay [4]: Cytochrome P450 (CYP24A1), CYP24A1 (gene 1591)
Nature of the assay: LTEA_HepaRG_CYP24A1: Life Technologies and Expression Analysis (LTEA) Assay for Cytochrome P450 (CYP24A1) using HepaRG (AID 2283478). A digest of the protocol: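 qRT-PCR read-out: CYP24A1 transcript levels normalized to three housekeeping genes, bidirectional curve fits against 0.5% DMSO baseline. Human HepaRG cells treated 48 h with chemicals at eight concentrations from 100 uM in half-log steps.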

Read-out in assay [5]: Cytochrome P450 (CYP1A2), CYP1A2 (gene 1544)
The experiment in a line: LTEA_HepaRG_CYP1A2: Life Technologies and Expression Analysis (LTEA) Assay for Cytochrome P450 (CYP1A2) using HepaRG (AID 2283479). A digest of the protocol: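 HepaRG, 48 h exposure, top 100 uM, half-log 8-pt, 0.5% DMSO vehicle, duplicates. Readout: TaqMan qRT-PCR of CYP1A2 mRNA, housekeeping-normalized (ACTB/GAPDH/POLR2A). Gain/loss fit relative to DMSO baseline.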

Read-out in assay [6]: cysteine-aspartic acid protease (CASP8), CASP8 (gene 841)
Nature of the assay: LTEA_HepaRG_CASP8: Life Technologies and Expression Analysis (LTEA) Assay for cysteine-aspartic acid protease (CASP8) using HepaRG (AID 2283480). A digest of the protocol:
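Concentration-response in duplicate up to 100 uM (half-log steps, 0.5% DMSO) on differentiated HepaRG cultures for 48 h. Expression change of CASP8 mRNA is determined by TaqMan qRT-PCR with housekeeping-gene normalization.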

Read-out in assay [7]: Cytochrome P450 (CYP2B6), CYP2B6 (gene 1555)
The experiment in a line: LTEA_HepaRG_CYP2B6: Life Technologies and Expression Analysis (LTEA) Assay for Cytochrome P450 (CYP2B6) using HepaRG (AID 2283481). The essentials:
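Read-out is CYP2B6 mRNA by TaqMan qRT-PCR, normalized to three housekeeping genes and fitted bidirectionally against 0.5% DMSO baseline. Human HepaRG cells received test chemicals for 48 h, top concentration 100 uM, half-log dilutions.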

Read-out in assay [8]: Cytochrome P450 2C19 (Homo sapiens) (UniProt P33261)
Nature of the assay: LTEA_HepaRG_CYP2C19: Life Technologies and Expression Analysis (LTEA) Assay for CYP2C19 using HepaRG (AID 2283482). The essentials: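 HepaRG, 48 h chemical exposure, 8-pt half-log series from 100 uM in 0.5% DMSO, duplicates. Readout: CYP2C19 mRNA by TaqMan qRT-PCR, housekeeping-normalized. Bidirectional fit vs DMSO baseline; phenobarbital 1mM as induction control.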

Read-out in another assay: CYP2C8 (gene 1558)
Nature of the assay: LTEA_HepaRG_CYP2C8: Life Technologies and Expression Analysis (LTEA) Assay for CYP2C8 using HepaRG (AID 2283483). A digest of the protocol:
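This is a transcriptional endpoint in HepaRG cultures: 48 h exposure, highest concentration 100 uM. CYP2C8 mRNA is quantified by TaqMan qRT-PCR.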

Read-out in another assay: CYP2C9 (gene 1559)
The experiment in a line: LTEA_HepaRG_CYP2C9: Life Technologies and Expression Analysis (LTEA) Assay for CYP2C9 using HepaRG (AID 2283484). A digest of the protocol:
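Eight-point concentration-response (highest 100 uM, half-log dilutions) in HepaRG cells for 48 h; CYP2C9 expression by qRT-PCR normalized to ACTB, GAPDH, POLR2A. Bidirectional fit, DMSO baseline.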

Read-out in another assay: CYP2E1 (gene 1571)
Nature of the assay: LTEA_HepaRG_CYP2E1: Life Technologies and Expression Analysis (LTEA) Assay for CYP2E1 using HepaRG (AID 2283485). A digest of the protocol:
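CYP2E1 transcript measured by Fluidigm qRT-PCR against three housekeeping genes in human HepaRG cells treated 48 h (top 100 uM, half-log steps, 0.5% DMSO vehicle). Gain or loss fitted relative to DMSO baseline.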

Read-out in another assay: CYP4A11 (gene 1579)
Nature of the assay: LTEA_HepaRG_CYP4A11: Life Technologies and Expression Analysis (LTEA) Assay for CYP4A11 using HepaRG (AID 2283486). A digest of the protocol:
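CYP4A11 transcript levels were quantified by TaqMan qRT-PCR after HepaRG human liver cells were treated for 48 hours with test chemicals (top 100 uM, half-log dilutions, 0.5% DMSO). Gain or loss of signal was fitted relative to DMSO.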

Read-out in assay [9]: Cytochrome P450 3A4 (Homo sapiens) (UniProt P08684)
Nature of the assay: LTEA_HepaRG_CYP3A4: Life Technologies and Expression Analysis (LTEA) Assay for CYP3A4 using HepaRG (AID 2283487). A digest of the protocol: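 Differentiated HepaRG cells in serum-free induction medium exposed in duplicate for 48 h to 8 half-log concentrations up to 100 uM in 0.5% DMSO. CYP3A4 mRNA measured by qRT-PCR normalized to ACTB, GAPDH and POLR2A; bidirectional fit versus DMSO.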

Read-out in assay [10]: DNA damage-inducible transcript 3 (DDIT3), DDIT3 (gene 1649)
Nature of the assay: LTEA_HepaRG_DDIT3: Life Technologies and Expression Analysis (LTEA) Assay for DNA damage-inducible transcript 3 (DDIT3) using HepaRG (AID 2283488). The essentials: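 DDIT3 transcript was quantified by qRT-PCR with ACTB/GAPDH/POLR2A normalization after 48 h chemical treatment of differentiated HepaRG cells in 0.5% DMSO. Dosing was eight-point, half-log, top 100 uM, duplicate wells. Curves fitted bidirectionally versus DMSO.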

Read-out in assay [11]: Pro-epidermal growth factor (Homo sapiens) (UniProt P01133)
Nature of the assay: LTEA_HepaRG_EGF: Life Technologies and Expression Analysis (LTEA) Assay for Epidermal growth factor (EGF) using HepaRG (AID 2283489). A digest of the protocol:
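qRT-PCR readout of EGF transcript after 48 h chemical exposure of HepaRG cells; eight concentrations from 100 uM down in half-log steps, duplicate wells, 0.5% DMSO vehicle. Bidirectional curve fitting against DMSO baseline.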

Read-out in assay [12]: Early growth response protein 1 (EGR1) transcription factor, EGR1 (gene 1958)
Nature of the assay: LTEA_HepaRG_EGR1: Life Technologies and Expression Analysis (LTEA) Assay for Early growth response protein 1 (EGR1) transcription factor using HepaRG (AID 2283490). The essentials: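 EGR1 expression change in human HepaRG after 48 h chemical exposure, assessed by housekeeping-normalized qRT-PCR; concentration-response up to 100 uM, fitted in both directions against DMSO controls.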

Read-out in assay [13]: Ezrin (EZR), EZR (gene 7430)
The experiment in a line: LTEA_HepaRG_EZR: Life Technologies and Expression Analysis (LTEA) Assay for Ezrin (EZR) using HepaRG (AID 2283491). The essentials: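 Differentiated human HepaRG cells, 48 h after plating, were exposed in serum-free induction medium for 48 hours to eight half-log concentrations up to 100 uM in 0.5% DMSO. EZR mRNA was measured by TaqMan qRT-PCR, normalized to ACTB, GAPDH and POLR2A, and fitted bidirectionally against DMSO.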

Read-out in assay [14]: Cytochrome P450 3A7 (Homo sapiens) (UniProt P24462)
The experiment in a line: LTEA_HepaRG_CYP3A7: Life Technologies and Expression Analysis (LTEA) Assay for CYP3A7 using HepaRG (AID 2283492). The essentials:
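CYP3A7 transcript levels were read by TaqMan qRT-PCR on Fluidigm arrays after 48 h chemical exposure of human HepaRG cells, with housekeeping-gene normalisation. Eight half-log concentrations up to 100 uM in 0.5% DMSO were tested in duplicate.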

Sequence of Cytochrome P450 3A7 (Homo sapiens) (P24462 whole entry, looked up): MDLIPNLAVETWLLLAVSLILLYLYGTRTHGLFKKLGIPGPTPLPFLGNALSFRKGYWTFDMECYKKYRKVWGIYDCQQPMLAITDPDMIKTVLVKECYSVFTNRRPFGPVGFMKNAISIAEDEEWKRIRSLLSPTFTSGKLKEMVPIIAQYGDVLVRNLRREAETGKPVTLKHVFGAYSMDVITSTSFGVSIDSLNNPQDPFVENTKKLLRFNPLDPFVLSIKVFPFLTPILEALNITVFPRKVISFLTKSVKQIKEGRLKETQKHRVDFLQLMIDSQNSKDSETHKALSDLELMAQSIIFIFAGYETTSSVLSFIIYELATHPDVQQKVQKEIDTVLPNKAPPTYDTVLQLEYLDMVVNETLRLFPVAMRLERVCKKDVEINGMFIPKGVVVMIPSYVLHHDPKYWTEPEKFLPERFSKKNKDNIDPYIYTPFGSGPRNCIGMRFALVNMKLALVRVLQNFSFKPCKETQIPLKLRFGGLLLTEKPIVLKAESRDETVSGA
Sequence of Cytochrome P450 2C19 (Homo sapiens) (P33261 whole entry, looked up): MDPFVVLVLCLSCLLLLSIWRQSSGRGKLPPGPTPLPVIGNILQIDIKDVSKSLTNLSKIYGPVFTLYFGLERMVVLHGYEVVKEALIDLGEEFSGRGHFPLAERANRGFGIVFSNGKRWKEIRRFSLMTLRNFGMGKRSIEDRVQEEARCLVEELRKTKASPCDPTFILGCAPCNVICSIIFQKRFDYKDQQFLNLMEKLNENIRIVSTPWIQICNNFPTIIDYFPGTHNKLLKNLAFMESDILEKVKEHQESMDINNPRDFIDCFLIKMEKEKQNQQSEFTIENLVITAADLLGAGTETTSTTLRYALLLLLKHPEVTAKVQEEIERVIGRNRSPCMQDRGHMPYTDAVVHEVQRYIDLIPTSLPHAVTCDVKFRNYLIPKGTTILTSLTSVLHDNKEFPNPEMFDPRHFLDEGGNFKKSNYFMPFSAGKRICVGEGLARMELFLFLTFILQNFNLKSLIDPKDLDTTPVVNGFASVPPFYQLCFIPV
Sequence of Apoptosis regulator Bcl-2 (Homo sapiens) (P10415 whole entry, looked up): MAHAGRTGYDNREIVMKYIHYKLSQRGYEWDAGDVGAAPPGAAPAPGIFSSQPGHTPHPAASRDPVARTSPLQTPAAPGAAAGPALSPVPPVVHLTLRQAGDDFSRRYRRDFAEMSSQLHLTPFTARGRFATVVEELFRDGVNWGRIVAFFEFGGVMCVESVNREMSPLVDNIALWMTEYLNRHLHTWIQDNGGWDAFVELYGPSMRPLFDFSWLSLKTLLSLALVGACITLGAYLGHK
Sequence of Caspase-3 (Homo sapiens) (P42574 whole entry, looked up): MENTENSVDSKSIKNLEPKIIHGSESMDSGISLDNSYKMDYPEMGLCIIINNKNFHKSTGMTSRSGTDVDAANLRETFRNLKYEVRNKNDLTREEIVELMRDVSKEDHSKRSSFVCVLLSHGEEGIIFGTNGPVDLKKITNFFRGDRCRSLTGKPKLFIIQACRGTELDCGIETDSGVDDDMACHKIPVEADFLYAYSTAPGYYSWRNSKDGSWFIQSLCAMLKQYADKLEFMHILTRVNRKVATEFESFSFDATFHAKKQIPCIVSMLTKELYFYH
Sequence of Cytochrome P450 3A4 (Homo sapiens) (P08684 whole entry, looked up): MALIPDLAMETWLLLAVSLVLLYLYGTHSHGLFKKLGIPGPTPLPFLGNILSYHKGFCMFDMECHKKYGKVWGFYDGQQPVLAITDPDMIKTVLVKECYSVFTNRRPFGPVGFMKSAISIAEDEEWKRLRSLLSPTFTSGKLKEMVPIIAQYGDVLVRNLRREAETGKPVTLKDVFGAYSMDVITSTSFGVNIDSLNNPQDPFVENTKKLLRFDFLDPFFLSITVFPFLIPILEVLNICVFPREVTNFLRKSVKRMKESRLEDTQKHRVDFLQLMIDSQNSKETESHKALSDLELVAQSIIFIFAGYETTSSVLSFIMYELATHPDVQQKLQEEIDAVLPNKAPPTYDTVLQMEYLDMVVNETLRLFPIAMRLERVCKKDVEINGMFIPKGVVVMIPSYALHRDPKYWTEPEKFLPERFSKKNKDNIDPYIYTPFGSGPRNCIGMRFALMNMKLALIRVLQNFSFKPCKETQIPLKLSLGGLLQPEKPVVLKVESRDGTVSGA

On to `CCCSC(=O)N(CCC)CCC`, for which the molecule was classed as inactive (with BCL2L11 (gene 10018); in [1]; in assay [2]; in assay [3]; with Caspase-3 (Homo sapiens); in assay [4]). Besides, the molecule was classed as inactive (in assay [5]; in [6]; in assay [8]; with CYP2C8 (gene 1558); with CYP2C9 (gene 1559); in the assay with CYP2E1 (gene 1571)). In addition, the call (in the assay with CYP4A11 (gene 1579); in assay [9]; in assay [10]; in [11]; in [12]; in assay [13]) was inactive. Further, the molecule was called inactive in [14]. In addition, the AC50 (as a rule, the midpoint of the concentration-response curve, whichever way the signal moves) in [7] is 50 µM (active).
With `C=CCc1ccc2c(c1)OCO2`, the call (with BCL2L11 (gene 10018); in [1]; in assay [2]; in assay [3]; in the assay with Caspase-3 (Homo sapiens); in assay [4]) was inactive. Moreover, the molecule was classed as inactive (in assay [5]; in assay [6]; in assay [8]; with CYP2C8 (gene 1558); in the assay with CYP2C9 (gene 1559); with CYP2E1 (gene 1571)). Further, the call (with CYP4A11 (gene 1579); in assay [9]; in assay [10]; in [11]; in assay [12]; in assay [13]) was inactive. Moreover, in assay [14], the result was inactive. For the same molecule, the AC50 in assay [7] was 18.4 µM (active).
For `CC(C)(C)C(O)(CCc1ccc(Cl)cc1)Cn1cncn1` (stereo not drawn), the molecule was called inactive (in the assay with BCL2L11 (gene 10018); in [3]; with Caspase-3 (Homo sapiens); in assay [4]; in [6]; in assay [11]). Also, the result in [13] was inactive. For the same molecule, the AC50 is 79.4 µM (active) in assay [1]; 79 µM (active) in assay [2]; 2.92 µM (active) in assay [5]; 91.4 µM (active) in assay [7]; 12.1 µM (active) in assay [8]; 11.4 µM (active) in the assay with CYP2C8 (gene 1558). The AC50 with CYP2C9 (gene 1559) is 85.9 µM (active); with CYP2E1 (gene 1571), 50 µM (active); with CYP4A11 (gene 1579), 55.2 µM (active); in assay [9], 2.86 µM (active); in assay [12], 90.1 µM (active); in assay [14] it was 2.43 µM (active).
As for `OCCOCCO`, the call (in the assay with BCL2L11 (gene 10018); in assay [1]; in assay [2]; in assay [3]; in the assay with Caspase-3 (Homo sapiens); in assay [4]) was inactive. Also, the result (in assay [5]; in assay [6]; in assay [8]; in the assay with CYP2C8 (gene 1558); with CYP2C9 (gene 1559); in the assay with CYP2E1 (gene 1571)) was inactive. Moreover, the molecule was classed as inactive (with CYP4A11 (gene 1579); in assay [10]; in assay [11]; in [12]; in assay [13]; in assay [14]). In addition, the AC50 in [7] was 0.128 µM (active).
